Consider six molecules from PubChem BioAssay (EPA / NIEHS).

Activity calls are given as the source filed them. Rule for the calls: active = hit-call score of the fitted dose curve at least 0.9, where 1 is the maximum; inactive = score below 0.9.

Read-out in assay [1]: Collagen III, COL3A1 (gene 1281)
Description: BSK_MyoF_CollagenIII: BioMAP Diversity Plus: MyoF Assay for Collagen III Biomarker Activity (AID 2284239). Conditions: primary human lung fibroblasts. Put shortly: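 Human lung fibroblasts were dosed with chemicals and, 24 hours later, collagen III was measured by ELISA. Activity was fitted in the positive direction against the DMSO negative-control baseline.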

Read-out in assay [2]: Interleukin 17F (IL17F), IL17F (gene 112744)
Briefly: BSK_BT_xIL17F: BioMAP Diversity Plus: BT Assay for Interleukin 17F (IL17F) Biomarker Activity (AID 2284243). Particulars: primary human B cells with PBMC. Put shortly: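 B cell/PBMC co-culture (human primary), 24 h compound exposure; sIL-17F by Luminex xMAP; gain-of-signal fit vs DMSO baseline.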

Read-out in assay [3]: Actin alpha 1 (ACTA1), ACTA1 (gene 58)
Briefly: BSK_MyoF_ACTA1: BioMAP Diversity Plus: MyoF Assay for Actin alpha 1 (ACTA1) Biomarker Activity (AID 2284244). Particulars: primary human lung fibroblasts. Put shortly: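 ELISA read-out of a-SMA in primary human lung fibroblast cultures, 24 h post-dosing. Activity scored in the positive direction versus DMSO baseline.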

Read-out in assay [4]: Interleukin 2 (IL2), IL2 (gene 3558)
Briefly: BSK_BT_xIL2: BioMAP Diversity Plus: BT Assay for Interleukin 2 (IL2) Biomarker Activity (AID 2284245). Particulars: primary human B cells with PBMC. Put shortly:
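Readout: supernatant IL-2 via Luminex xMAP after 24 h chemical dosing of a B cell/PBMC primary human co-culture. DMSO serves as negative control and baseline; increases in signal were fitted.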

Read-out in assay [5]: Basic fibroblast growth factor (bFGF), FGF2 (gene 2247)
Description: BSK_MyoF_bFGF: BioMAP Diversity Plus: MyoF Assay for Basic fibroblast growth factor (bFGF) Biomarker Activity (AID 2284246). Conditions: primary human lung fibroblasts. The method, boiled down: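 Primary human lung fibroblast culture, 24 h compound exposure; ELISA read-out of bFGF. Positive-direction fit vs DMSO baseline. Cytotoxicity: SRB stain (0.1% SRB, 10% TCA fixation, 560 nm) in parallel wells.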

Read-out in assay [6]: Collagen IV, COL4A1 (gene 1282)
Briefly: BSK_MyoF_CollagenIV: BioMAP Diversity Plus: MyoF Assay for Collagen IV Biomarker Activity (AID 2284247). Particulars: primary human lung fibroblasts. Put shortly: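 ELISA read-out of Collagen IV in lung fibroblast cultures, 24 h post-dosing; gain of signal relative to DMSO vehicle baseline defines activity.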

Read-out in assay [7]: Plasminogen activator inhibitor-1 (PAI1), SERPINE1 (gene 5054)
Briefly: BSK_MyoF_PAI1: BioMAP Diversity Plus: MyoF Assay for Plasminogen activator inhibitor-1 (PAI1) Biomarker Activity (AID 2284256).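 For outcome: PAI-1 protein level measured by ELISA in fibroblast cultures; PAI-1 read 24 h after compound addition.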 Conditions: primary human lung fibroblasts. Put shortly:
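ELISA read-out of PAI-1 from primary human lung fibroblast cultures 24 h after dosing; gain-of-signal fit versus DMSO control.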

Read-out in assay [8]: Interleukin-8 (IL8), CXCL8 (gene 3576)
Briefly: BSK_MyoF_IL8: BioMAP Diversity Plus: MyoF Assay for Interleukin-8 (IL8) Biomarker Activity (AID 2284261). Particulars: primary human lung fibroblasts. Put shortly: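 ELISA read-out of IL-8 from primary human lung fibroblasts, 24 h post-dose; positive-direction curve fitting relative to DMSO vehicle baseline.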

The nature of assay [9]: BSK_MyoF_SRB: Viability Assessment in the BioMAP Diversity Plus: MyoF Assay (AID 2284267).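 Note: total protein by SRB absorbance in parallel cultures as cytotoxicity measure; cells assessed 24 h after compound addition.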 Conditions: primary human lung fibroblasts. Put shortly: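 Lung fibroblast cultures, 24 h post-dose; fix 10% TCA, stain 0.1% SRB, read 560 nm. Signal = total protein as cytotoxicity measure; fitted relative to DMSO negative control.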
Read-out in assay [10]: Matrix Metallopeptidase 1 (MMP1), MMP1 (gene 4312)
Briefly: BSK_MyoF_MMP1: BioMAP Diversity Plus: MyoF Assay for Matrix Metallopeptidase 1 (MMP1) Biomarker Activity (AID 2284268). Particulars: primary human lung fibroblasts. The method, boiled down:
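ELISA readout of MMP1 in primary human lung fibroblast cultures, 24 h post-dosing. Gain of signal versus DMSO vehicle control defines activity. Parallel SRB staining (0.1% after 10% TCA fixation, 560 nm) flags overt cytotoxicity.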

Read-out in assay [11]: TIMP metallopeptidase inhibitor 1 (TIMP1), TIMP1 (gene 7076)
Briefly: BSK_MyoF_TIMP1: BioMAP Diversity Plus: MyoF Assay for TIMP metallopeptidase inhibitor 1 (TIMP1) Biomarker Activity (AID 2284269). Conditions: primary human lung fibroblasts. The method, boiled down: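 TIMP-1 levels were determined by ELISA in human lung fibroblasts treated for 24 h. DMSO served as negative control and baseline for upward curve fitting.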

Read-out in assay [12]: Monokine induced gamma interferon (MIG), CXCL9 (gene 4283)
Description: BSK_KF3CT_MIG: BioMAP Diversity Plus: KF3CT Assay for Monokine induced gamma interferon (MIG) Biomarker Activity (AID 2284248). Particulars: primary human keratinocytes with fibroblasts. The method, boiled down:
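Human keratinocyte plus foreskin fibroblast primary co-culture dosed with test chemical for 24 h; MIG level measured by ELISA and fitted in the positive direction against DMSO as baseline.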

Read-out in assay [13]: Collagen I, COL1A1 (gene 1277)
Briefly: BSK_hDFCGF_CollagenI: BioMAP Diversity Plus: hDFCGF Assay for Collagen I Biomarker Activity (AID 2284250). Conditions: primary human foreskin fibroblasts. The method, boiled down: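 ELISA read-out of Collagen I in human dermal foreskin fibroblast cultures, 24 h after dosing. Gain of signal versus DMSO vehicle defines activity.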

Read-out in assay [14]: Plasminogen activator inhibitor-1 (PAI1), SERPINE1 (gene 5054)
Description: BSK_KF3CT_PAI1: BioMAP Diversity Plus: KF3CT Assay for Plasminogen activator inhibitor-1 (PAI1) Biomarker Activity (AID 2284252). Particulars: primary human keratinocytes with fibroblasts. Put shortly: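 Keratinocyte + dermal fibroblast co-culture (human primary); 24 h post-dose; PAI-1 by ELISA; gain-of-signal fit vs DMSO control.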

Read-out in assay [15]: Interleukin-8 (IL8), CXCL8 (gene 3576)
Briefly: BSK_KF3CT_IL8: BioMAP Diversity Plus: KF3CT Assay for Interleukin-8 (IL8) Biomarker Activity (AID 2284254). Particulars: primary human keratinocytes with fibroblasts. Put shortly:
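Human primary keratinocyte plus foreskin fibroblast co-culture dosed with test chemicals; IL-8 measured by ELISA 24 h after dosing. Activity fitted in the positive direction relative to DMSO negative control.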

Read-out in assay [16]: Intercellular Adhesion Molecule 1 (ICAM1), ICAM1 (gene 3383)
Briefly: BSK_BE3C_ICAM1: BioMAP Diversity Plus: BE3C Assay for Intercellular Adhesion Molecule 1 (ICAM1) Biomarker Activity (AID 2284278).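 Note: cell-surface ICAM-1 protein level quantified by ELISA.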 Particulars: primary human bronchial epithelial cells. Put shortly: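 ELISA read-out of ICAM-1 on human lung bronchial epithelial primary cells, 24 h post-dosing; positive-direction curve fit, DMSO = baseline. SRB total-protein staining of parallel cultures flagged overt cytotoxicity.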

Read-out in assay [17]: Interferon-inducible T-cell alpha chemoattractant (ITAC), CXCL11 (gene 6373)
Description: BSK_BE3C_ITAC: BioMAP Diversity Plus: BE3C Assay for Interferon-inducible T-cell alpha chemoattractant (ITAC) Biomarker Activity (AID 2284279). Particulars: primary human bronchial epithelial cells. The method, boiled down: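 The assay measures I-TAC levels by ELISA in human primary bronchial epithelial cell cultures 24 hours after chemical treatment. Values reflect signal increase over the DMSO baseline.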

Read-out in assay [18]: Interleukin-8 (IL8), CXCL8 (gene 3576)
Description: BSK_BE3C_IL8: BioMAP Diversity Plus: BE3C Assay for Interleukin-8 (IL8) Biomarker Activity (AID 2284280). Particulars: primary human bronchial epithelial cells. Put shortly: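 Primary human bronchial epithelial cells (BE3C system) were exposed to test chemical for 24 h, and IL-8 levels were then measured by ELISA. Activity was fitted in the positive (gain-of-signal) direction against a DMSO negative-control baseline.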

Read-out in assay [19]: Epidermal growth factor receptor (EGFR), EGFR (gene 1956)
Description: BSK_BE3C_EGFR: BioMAP Diversity Plus: BE3C Assay for Epidermal growth factor receptor (EGFR) Biomarker Activity (AID 2284281). Conditions: primary human bronchial epithelial cells. The method, boiled down: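 Human primary bronchial epithelial cells were exposed to compound for 24 h, and cell-surface EGFR was then quantified by ELISA. Activity was fitted in the positive direction against the DMSO vehicle baseline.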

For `CCc1c(C)cc(N)c(CC)c1N`, the result in [1], in [2], in assay [3], in assay [4], in assay [5] and in assay [6] was inactive. Besides, the outcome in assay [7], in assay [8], in [9], in [10] and in assay [11] was inactive.
Usually AC50 stands for the concentration at which the activity in the assay is half-maximal. On to `c1ccc2sc(SN(C3CCCCC3)C3CCCCC3)nc2c1`, for which the outcome in assay [1], in [2], in assay [4], in assay [5], in assay [6] and in assay [7] was inactive. Further, the result in assay [8], in [9] and in assay [11] was inactive. Besides, the concentration at half-maximal activity (AC50) is 5.57 µM (active) in [3] and 6.26 µM (active) in assay [10].
Regarding `O=C1OC2(c3cc(Br)c(O)c(Br)c3Oc3c2cc(Br)c(O)c3Br)c2c(Cl)c(Cl)c(Cl)c(Cl)c21`, the AC50 was 4.52 µM (active) in assay [1]; 5.23 µM (active) in assay [3]; 11.9 µM (active) in assay [5]; 2.72 µM (active) in assay [6]; 4.56 µM (active) in assay [7]; 20 µM (active) in assay [8]. The results for the AC50 in [9] and in assay [11] were 9.73 µM (active) and 8.64 µM (active), respectively. Also, the outcome in assay [2], in assay [4] and in assay [10] was inactive.
Consider `O=C=NC1CCC(CC2CCC(N=C=O)CC2)CC1` (stereo not given), for which the outcome in assay [1], in assay [2], in assay [3], in assay [4], in [5] and in assay [6] was inactive. Besides, the result in assay [7], in assay [8], in [9], in assay [10] and in [11] was inactive.
Consider `CCC(=O)OCc1ccccc1`, for which the outcome in assay [12], in assay [13], in [14], in assay [15], in [16] and in [17] was inactive. Moreover, the result in [18] and in [19] was inactive.
With `C=CCOC(=O)CCC1CCCCC1`, the result in assay [12], in assay [13], in [14], in [15], in assay [16] and in [17] was inactive. Further, the result in assay [18] and in assay [19] was inactive.
